Compound activity (PubChem BioAssay)
Hits are enriched below; roughly 21% of the tested compounds scored in any of these assays.
CHX counter: counter-screen for Shiga toxin inhibitors: cycloheximide protein synthesis inhibition | cell reporter, cycloheximide protein synthesis inhibition counterscreen | max response, % | 12% of 300,000 active | AID 2314; in the data active = max response mostly above about 13%, no sharp cut-off; inactive = mostly below about 14%; note: read at 38.3 µM for the half of the compounds with a filed dose; 0% is about no effect
Shiga inhibitor: inhibitors of Shiga toxin in Vero cells. Vero cells, Shiga toxin protein synthesis inhibition reporter. inhibition, % at 38.7 µM. 9.2% of 290,000 active. AID 2315; in the data active = inhibition mostly above about 28%, no sharp cut-off; inactive = mostly below about 43%; note: 0% is about no effect
Pf growth 96h: P. falciparum growth inhibition at 96 hours. P. falciparum luciferase reporter growth, 96 h. Potency, µM (series often up to 28.7 µM), without a hit: top-dose activity change, negative = inhibition, usual class: inhibitors. 6.9% of 320,000 active. AID 504834; active = well fitted inhibition curve with a large enough effect; inconclusive = small, poorly fitted or top-dose-only effect, or another doubt; inactive = no such curve, though single readings can be large or run the other way; note: potency is the fitted concentration of half-maximal effect; % is set by controls: 0 for no effect and ±100 for the full control effect
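Delayed-death screen, second-generation endpoint: infected erythrocytes, 2% hematocrit, 0.05% parasitemia final; 96 hours at 37 C, 5% CO2; luciferase detection reagent; luminescence decrease equals reduced growth.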
Pf growth 48h: inhibits P. falciparum growth in the first generation, 48 h. 5.9% of 310,000 active. Potency, µM (highest dose often 28.7 µM), for the others: at the top dose activity change, negative = inhibition, most hits filed as inhibitors. P. falciparum luciferase growth in erythrocytes, 48 h; active = well fitted inhibition curve with a large enough effect; inconclusive = small, poorly fitted or top-dose-only effect, or another doubt; inactive = no such curve, though single readings can be large or run the other way; note: potency is the fitted concentration of half-maximal effect; % is set by controls: 0 for no effect and ±100 for the full control effect
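Growth was read as firefly luciferase luminescence after a 48 h, 37 C, 5% CO2 exposure of compounds to reporter-bearing P. falciparum cultures (0.1% parasitemia, 2% hematocrit final) in Albumax-supplemented RPMI 1640.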
SARS PLP yeast: blocks SARS-CoV papain-like protease in a yeast assay. S. cerevisiae expressing SARS-CoV PLpro, growth rescue. Potency, µM (titrated, usually from 32.9 µM), for the others: top-dose activity, positive = growth rescue, hits mostly activators. 0.19% of 330,000 active; note: potency is the fitted concentration of half-maximal effect; 0% is about no effect; nearly all actives have a fitted effect of over 55% in size
NS1 function inh: influenza NS1 inhibition | Potency, µM (top dose mostly 46.1 µM), without a hit: at the top dose activity, positive = more growth | 0.4% of 270,000 active; note: potency is the fitted concentration of half-maximal effect; actives are rising curves; nearly all actives have a fitted effect of over 50% in size
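Recovery from NS1-induced slow growth read by OD600 in budding yeast switched to galactose assay medium (pH 6.0, -URA) at 1:100 dilution. Compound 23 nl per well; the matching strain lacking NS1 serves as control.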
An asterisk follows results filed as active. Unless noted, calls come from the whole dose curve.

Screening CC(=O)Nc1nc(COc2ccccc2)cs1 returned CHX counter 44*, Shiga inhibitor 64*, Pf growth 96h inconclusive, Pf growth 48h 173%, SARS PLP yeast -1% and NS1 function inh 2%.
`COc1ccc(C2NC(=O)NC(C)=C2C(=O)OCc2ccc3c(c2)OCO3)cc1OC` (centres undefined) gave CHX counter 0, Shiga inhibitor 6, Pf growth 96h 484%, Pf growth 48h 4.7µM*, SARS PLP yeast 3% and NS1 function inh 6%.
COc1ccc(-c2cc(C(F)(F)F)nc(N3CCN(C)CC3)n2)cc1OC was read as CHX counter -3, Shiga inhibitor 12, Pf growth 96h 5.2µM*, Pf growth 48h inconclusive, SARS PLP yeast -5% and NS1 function inh -2%.
For CN(C)c1ccc(C=NC(CO)C(O)c2ccc([N+](=O)[O-])cc2)cc1 (centres undefined) the results were CHX counter -1, Shiga inhibitor 15, Pf growth 96h 12%, Pf growth 48h 33%, SARS PLP yeast -3% and NS1 function inh -9%.
Screening COc1cc(SC#N)ccc1N=Cc1c(C)[nH]n(-c2ccc(Cl)cc2)c1=O returned CHX counter 0, Shiga inhibitor -11, Pf growth 96h 2.1µM*, Pf growth 48h 2.1µM*, SARS PLP yeast -7% and NS1 function inh 1%.
Cc1ccc(S(=O)(=O)n2ccc(-c3ccc(OCc4c(F)cccc4Cl)cc3)n2)cc1 was read as CHX counter 1, Shiga inhibitor 4, Pf growth 96h -109%, Pf growth 48h 9.3µM*, SARS PLP yeast 9% and NS1 function inh 3%.
Cc1cc(C)n2nc(C(=O)Nc3nnc(C4CC4)s3)nc2n1 was read as CHX counter -2, Shiga inhibitor -18, Pf growth 96h 17%, Pf growth 48h 27%, SARS PLP yeast -3% and NS1 function inh 1%.
`CCOc1ccc(-c2ccc(SCC(=O)N3CCN(c4ccccc4)CC3)nn2)cc1` gave CHX counter 3, Shiga inhibitor 3, Pf growth 96h 38%, Pf growth 48h -9%, SARS PLP yeast 19% and NS1 function inh 2%.
O=c1[nH]c(SCc2c(Cl)cccc2Cl)nc2ccccc12 was read as CHX counter -3, Shiga inhibitor -11, Pf growth 96h 7%, Pf growth 48h -6%, SARS PLP yeast 1% and NS1 function inh 5%.
For COc1ccc(OC)c(C(=O)COC(=O)c2ccccc2O)c1 the results were CHX counter 16*, Shiga inhibitor 110*, Pf growth 96h 0%, Pf growth 48h 4%, SARS PLP yeast -7% and NS1 function inh -13%.
CCc1ccc(C(=O)COC(=O)c2cc([N+](=O)[O-])ccc2N2CCOCC2)cc1 was read as Pf growth 96h inconclusive, Pf growth 48h inconclusive and SARS PLP yeast 2%.
`O=C(CC(=O)Nc1ccc(Br)cc1)Nc1ccc(Br)cc1` gave CHX counter -2, Shiga inhibitor 7, Pf growth 96h 42%, Pf growth 48h 32%, SARS PLP yeast -1% and NS1 function inh -3%.
For O=C(NNS(=O)(=O)c1ccccc1[N+](=O)[O-])c1cc2ccccc2cc1O the results were CHX counter 10, Shiga inhibitor 32, Pf growth 96h -18%, Pf growth 48h 14%, SARS PLP yeast -6% and NS1 function inh -9%.
Screening CC(=O)c1ccc(N2CCN(C(=O)CCS(=O)(=O)c3ccc4c(c3)CCN4C(C)=O)CC2)cc1 returned CHX counter 3, Shiga inhibitor 14, Pf growth 96h inconclusive, Pf growth 48h 13µM*, SARS PLP yeast 4% and NS1 function inh -7%.
Screening Cc1ccc(NC(=O)Cc2ncc(C(F)(F)F)cc2Cl)cc1Cl returned CHX counter 14, Shiga inhibitor -19, Pf growth 96h -2%, Pf growth 48h 43%, SARS PLP yeast -5% and NS1 function inh 4%.
For CC(C)NC(=O)c1ccc(N(Cc2ccc(Cl)cc2)S(C)(=O)=O)cc1 the results were CHX counter -4, Shiga inhibitor -6, Pf growth 96h 10µM*, Pf growth 48h -1%, SARS PLP yeast 2% and NS1 function inh 5%.
Cc1ccsc1/C=N/n1cnc2sc(C)c(C)c2c1=O was read as CHX counter 16*, Shiga inhibitor 32, Pf growth 96h 25%, Pf growth 48h 48%, SARS PLP yeast 1% and NS1 function inh -111%.
Screening CCOc1ccccc1NC(=O)COc1coc(CN2CCCc3ccccc32)cc1=O returned Pf growth 96h inconclusive, Pf growth 48h 13µM* and SARS PLP yeast -2%.
Screening CN1CCN(c2nc(-c3ccc(C(C)(C)C)cc3)nc3ccccc23)CC1 returned CHX counter 57*, Shiga inhibitor 59*, Pf growth 96h 25%, Pf growth 48h -7%, SARS PLP yeast 1% and NS1 function inh -2%.
`O=c1c2c(nc3n1CCCCC3)sc1c(O)c(Br)ccc12` gave CHX counter 16*, Shiga inhibitor 40, Pf growth 48h 3%, SARS PLP yeast -10% and NS1 function inh -49%.
Screening CSC1=NC(C(Cl)(Cl)Cl)N=C(c2ccccc2)N1 (centres undefined) returned CHX counter -8, Shiga inhibitor -2, Pf growth 96h 6%, Pf growth 48h inconclusive and SARS PLP yeast -2%.
`Cn1ncc([N+](=O)[O-])c1C(=O)N1CCOCC1` gave CHX counter 2, Shiga inhibitor -7, Pf growth 96h 30%, Pf growth 48h -5%, SARS PLP yeast -1% and NS1 function inh 4%.
Screening O=C(Nc1ccc(-n2ccc(C(F)(F)F)n2)cc1)Nc1cccc(Cl)c1 returned CHX counter 31*, Shiga inhibitor 50*, Pf growth 96h inconclusive, Pf growth 48h inconclusive, SARS PLP yeast -5% and NS1 function inh -49%.
`COc1cc(C2NC(=S)NC(c3ccccc3)=C2C(C)=O)ccc1O` (centres undefined) gave CHX counter -1, Shiga inhibitor -10, Pf growth 96h 24%, Pf growth 48h 34%, SARS PLP yeast 7% and NS1 function inh 6%.
COc1ccc(-c2ccccc2C2C3C=CCCC3(C)C(=O)N2Cc2ccccc2)cc1 (centres undefined) was read as CHX counter 2 and Shiga inhibitor -2.
COCCCNC(=O)/C=C/c1ccc(Cl)cc1Cl was read as CHX counter 17*, Shiga inhibitor 54*, Pf growth 96h 18%, Pf growth 48h 12%, SARS PLP yeast 4% and NS1 function inh -52%.
`CC(Cc1ccccn1)NC(=O)CCc1nnc(C2CCCCC2)o1` (centres undefined) gave CHX counter 11*, Shiga inhibitor 15, Pf growth 96h 13µM*, Pf growth 48h 0%, SARS PLP yeast 0% and NS1 function inh -1%.
